# Reference: PubChem BioAssay (NCATS)
# Results filed as inconclusive are left out. Values without a mark were called inactive. The source made the active and inactive calls. Calls come from the whole dose curve; as a rule, active = well fitted curve in the direction sought with a large enough effect; inconclusive = small, poorly fitted or top-dose-only effect, or another doubt; inactive = no such curve, though single readings can be large; an effect the other way counts as inactive or inconclusive. Square brackets hold non-standard residues; d marks the D form. Peptide text beside a SMILES is read from it. ξ: configuration not given here. ξL = CC(C)CC(N)C(=O)O
# Test: HEK-293 Cancer Cell Toxicity qHTS against the NCATS CANVASS Library (AID 1347355); note: nearly all actives have a fitted effect of over 65% in size; note: potency is the fitted concentration of half-maximal effect; for activity change, negative = cytotoxicity: % is set by controls: 0 for no effect and ±100 for the full control effect
# Settings: HEK-293 viability, CellTiter-Glo luminescence, 72 h; series mostly up to 46.1 µM; activity change, negative = cytotoxicity: at the top concentration
# Outline: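 First, 1000 cells go into each well and rest for 4 hours. Next, an 11-point dilution range is pinned in. Plates then incubate 72 hours before CellTiter-Glo addition and luminescence reading.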
SMILES,Potency,"activity change, negative = cytotoxicity"
C/C=C/c1cc2c(c(=O)o1)C(=O)[C@@H](O)[C@H](C)O2,9.35 µM (active),–
CN1CCc2cc3c(c4c2C1(C)C(=O)c1cc(O)ccc1-4)OCO3 (stereo not given),18.7 µM (active),–
COc1cc2ccc(=O)oc2c(O)c1O[C@@H]1O[C@H](CO)[C@@H](O)[C@H](O)[C@H]1O,–,1.13% [at 27.5 µM]
C=C1C[C@H]2O[C@@H]3[C@@H]4[C@H](CC[C@@](C)(O)[C@@H]42)[C@H](C)COC3(C)[C@@H](OC(=O)CCCCCCC)C[C@H]1O (stereo not given in full),23.5 µM (active),–
COc1cc(C2C3=C(Cc4cc5c(cc42)OCO5)C(=O)OC3)cc(OC)c1OC (stereo not given),0.059 µM (active),–
CO[C@@H]1[C@H](O)[C@@H](C)O[C@@H](OC[C@@H]2C(C)OC(=O)/C=C/[C@H](C)C(O[C@@H]3O[C@H](C)CC4(OC(=O)O[C@@H]4C)C3O)[C@@H](C)CC(C)C(=O)/C=C/[C@H]3OC23)[C@@H]1OC (stereo not given in full),20.9 µM (active),–
COc1ccc([C@@H]2c3cc4c(cc3C(=O)[C@H](C)C2C)OCO4)cc1OC (stereo not given in full),18.7 µM (active),–
C/C(=C\[C@H](C)C(=O)C[C@H](O)CC1CC(=O)NC(=O)C1)[C@@H]1OC(=O)CCCC/C=C/[C@@H](O)C[C@@H]1C,9.35 µM (active),–
CC1=C[C@H]2[C@H]3C(=O)C(c4ccc(O)cc4)=C[C@@]3(c3ccc(O)cc3)[C@@H]1C(=O)[C@]2(C)O,0.235 µM (active),–
C=C1C(=O)O[C@H]2[C@H]1CCC(C)=C1CC[C@@](C)(O)[C@@H]12,9.35 µM (active),–
C/C1=C/[C@@H](C)[C@H](O)C/C=C/CC/C=C/C(=O)O[C@@H]1[C@H](C)C(=O)CCCC1CC(=O)NC(=O)C1,20.9 µM (active),–
C=C1C[C@H]2O[C@@H]3[C@@H]4[C@H](CC[C@@](C)(O)[C@@H]42)[C@H](C)COC3(C)[C@@H](OC(=O)CCCCCCC)CC1=O (stereo not given in full),14.8 µM (active),–

# Test: HPAF-II 24hr Apoptosis Induction qHTS against the NCATS CANVASS Library (AID 1347356); note: 0% is about no effect
# Settings: HPAF-II caspase-3/7 Caspase-Glo luminescence; series mostly up to 46.1 µM; caspase activation: at the top concentration
# Outline: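 Cells seeded at 500 per well, then compounds pin-transferred in an 11-point concentration series. After 24 hours at 37 degrees C, Caspase-Glo 3/7 was added and luminescence measured following 15 min at room temperature.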
SMILES,caspase activation,outcome
O[C@H]1C=C2[C@H]3CN(Cc4cc5c(cc43)OCO5)[C@H]2C[C@@H]1O,-0.85%,–
CC[C@@H](c1cc(OC)c(OC)cc1OC)[C@H](C)[C@@H](/C(C)=C/c1cc(OC)c(OC)cc1OC)c1cc(OC)c(OC)cc1OC,–,inactive
C/C=C/c1cc2c(c(=O)o1)C(=O)[C@@H](O)[C@H](C)O2,4.45%,–
CC[C@@H](C)[C@H]1NC(=O)C(CC(C)C)NC(=O)[C@@H](CC(C)C)NC(=O)[C@H](Cc2c[nH]c3ccccc23)NC(=O)CNC(=O)[C@@H](CC(N)=O)NC1=O (stereo partly drawn) (cyclo(GW[dL][ξL][dI][dN])),-4.54%,–
CN1CCc2cc3c(c4c2C1(C)C(=O)c1cc(O)ccc1-4)OCO3 (stereo not given),3.14%,–
COc1cc2c(cc1OC)[C@@H](c1ccc3c(c1)OCO3)C(C)[C@@H](C)C2=O (stereo not given in full),2.78%,–
CC(C)[C@@H]1CC(=O)c2coc3c2[C@H]1C[C@@H](C)C3=O,1.85%,–
COc1cc2oc3ccccc3c(=O)c2cc1OC,-5.69% [at 91.4 µM],–
COC(=O)[C@@]1(C)CCC[C@]2(C)c3cc(OC)ccc3CC[C@@H]12,3.3%,–
COc1cc2ccc(=O)oc2c(O)c1O[C@@H]1O[C@H](CO)[C@@H](O)[C@H](O)[C@H]1O,7.04% [at 27.5 µM],–
CC[C@H]1[C@@H](C)[C@@H](c2cc(OC)c(OC)cc2OC)[C@H](C)[C@@H](c2cc(OC)c(OC)cc2OC)[C@@]12C=C(OC)C(=O)C=C2OC,15.1%,–
O=C1CCC(=O)N(O)CCCCCNC(=O)CCC(=O)N(O)CCCCCNC(=O)CCC(=O)N(O)CCCCCN1,1.56%,–
C=C1C[C@H]2O[C@@H]3[C@@H]4[C@H](CC[C@@](C)(O)[C@@H]42)[C@H](C)COC3(C)[C@@H](OC(=O)CCCCCCC)C[C@H]1O (stereo not given in full),3.34%,–
CC1=C(C)C(=O)OC(C(C)C2(O)CCC3C4C5OC5C5(O)CC=CC(=O)C5(C)C4CCC32C)C1 (stereo not given),2.37%,–
C[C@H](CCC(O)C(C)(O)CO)[C@@]1(O)CC[C@@]2(C)C3=C(CC[C@@]21C)[C@@]1(C)CCC(OC(=O)CCC(=O)O)C(C)(C)[C@@H]1CC3 (stereo not given in full),2.72%,–
COc1cc(C2C3=C(Cc4cc5c(cc42)OCO5)C(=O)OC3)cc(OC)c1OC (stereo not given),-1.89%,–
CO[C@@H]1[C@H](O)[C@@H](C)O[C@@H](OC[C@@H]2C(C)OC(=O)/C=C/[C@H](C)C(O[C@@H]3O[C@H](C)CC4(OC(=O)O[C@@H]4C)C3O)[C@@H](C)CC(C)C(=O)/C=C/[C@H]3OC23)[C@@H]1OC (stereo not given in full),7.9%,–
C=C[C@@](C)(O)CC[C@@H]1[C@@]2(C)CCCC(C)(C)[C@@H]2CC[C@@]1(C)O,1.94%,–
